Test results: the supplement of paper PMC11006884
Targets with a hit are over-represented here; the source holds about 6,500 in all. About 2% of all pairs of compound and target were hits.

Compound: COC(=O)C#Cc1ccccc1 [methyl 3-phenylpropiolate]
Test: log2 ratio of iodoacetamide-alkyne labeling of the cysteine site, DMSO over compound (competition); higher = stronger covalent engagement of the cysteine by the compound, active = 1 or more
Details: 500 µM; treatment time 1 h; system: HEK293T cell lysate
Outline: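 HEK293T lysate (2 mg/mL) was treated with DMSO or electrophile (500 µM, 1 h, ambient temperature), then iodoacetamide alkyne (1 h), clicked to sCIP-TMT reagents, pooled, trypsin-digested overnight at 37 °C, streptavidin-enriched and acid-eluted. Peptides were run on Orbitrap Eclipse LC-MS/MS with FAIMS and quantified in FragPipe. The log2 competition ratio per cysteine is mean control-channel over mean compound-channel reporter intensity. Duplicate channels and three replicates were used, and cysteines quantified in only one replicate were excluded.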

UniProt Q14697, sequence (Q14697 whole entry, looked up): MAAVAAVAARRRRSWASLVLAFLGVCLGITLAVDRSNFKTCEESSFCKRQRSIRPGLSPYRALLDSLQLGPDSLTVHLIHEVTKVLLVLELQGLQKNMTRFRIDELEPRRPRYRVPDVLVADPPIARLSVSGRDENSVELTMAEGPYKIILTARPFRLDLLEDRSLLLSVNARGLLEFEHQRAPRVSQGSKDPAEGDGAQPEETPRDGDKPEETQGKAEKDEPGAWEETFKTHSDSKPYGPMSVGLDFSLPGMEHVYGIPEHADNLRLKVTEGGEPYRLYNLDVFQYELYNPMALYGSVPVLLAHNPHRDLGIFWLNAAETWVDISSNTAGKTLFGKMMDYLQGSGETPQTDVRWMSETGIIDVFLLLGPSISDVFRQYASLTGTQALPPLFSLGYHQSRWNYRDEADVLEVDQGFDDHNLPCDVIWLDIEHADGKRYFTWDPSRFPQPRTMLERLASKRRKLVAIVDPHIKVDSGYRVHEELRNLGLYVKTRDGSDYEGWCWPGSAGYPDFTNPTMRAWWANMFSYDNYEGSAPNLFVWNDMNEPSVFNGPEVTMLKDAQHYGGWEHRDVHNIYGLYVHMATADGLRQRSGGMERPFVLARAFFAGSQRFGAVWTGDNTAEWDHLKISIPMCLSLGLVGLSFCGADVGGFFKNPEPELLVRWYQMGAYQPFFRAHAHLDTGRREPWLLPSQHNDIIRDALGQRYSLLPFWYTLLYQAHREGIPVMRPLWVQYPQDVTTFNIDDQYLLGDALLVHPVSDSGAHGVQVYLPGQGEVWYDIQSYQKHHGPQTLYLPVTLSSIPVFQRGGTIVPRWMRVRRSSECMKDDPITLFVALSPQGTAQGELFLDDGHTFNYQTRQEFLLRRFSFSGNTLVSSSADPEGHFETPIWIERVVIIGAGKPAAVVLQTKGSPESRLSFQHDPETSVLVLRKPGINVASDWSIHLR
UniProt Q13144, sequence (Q13144 whole entry, looked up): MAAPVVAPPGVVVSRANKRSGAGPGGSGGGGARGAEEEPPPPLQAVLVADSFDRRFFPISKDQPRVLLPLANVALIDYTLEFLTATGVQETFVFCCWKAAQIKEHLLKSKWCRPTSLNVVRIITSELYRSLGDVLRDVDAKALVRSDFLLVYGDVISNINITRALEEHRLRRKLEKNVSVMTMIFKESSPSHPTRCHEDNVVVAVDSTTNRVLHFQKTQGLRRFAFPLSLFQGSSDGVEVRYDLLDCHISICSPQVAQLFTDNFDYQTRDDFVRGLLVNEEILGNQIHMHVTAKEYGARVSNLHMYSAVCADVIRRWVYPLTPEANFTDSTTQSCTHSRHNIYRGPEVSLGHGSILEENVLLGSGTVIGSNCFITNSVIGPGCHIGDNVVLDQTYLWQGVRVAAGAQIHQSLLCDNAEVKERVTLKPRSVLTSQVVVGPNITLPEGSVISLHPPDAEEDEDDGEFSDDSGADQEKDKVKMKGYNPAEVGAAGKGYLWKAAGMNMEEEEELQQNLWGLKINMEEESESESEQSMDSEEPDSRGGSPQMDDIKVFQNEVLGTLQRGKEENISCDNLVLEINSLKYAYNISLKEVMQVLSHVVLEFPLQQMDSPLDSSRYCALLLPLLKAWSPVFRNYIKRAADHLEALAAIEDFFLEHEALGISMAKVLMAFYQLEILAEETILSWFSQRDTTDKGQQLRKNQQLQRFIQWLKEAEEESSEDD
UniProt Q2NKX8, sequence (Q2NKX8 whole entry, looked up): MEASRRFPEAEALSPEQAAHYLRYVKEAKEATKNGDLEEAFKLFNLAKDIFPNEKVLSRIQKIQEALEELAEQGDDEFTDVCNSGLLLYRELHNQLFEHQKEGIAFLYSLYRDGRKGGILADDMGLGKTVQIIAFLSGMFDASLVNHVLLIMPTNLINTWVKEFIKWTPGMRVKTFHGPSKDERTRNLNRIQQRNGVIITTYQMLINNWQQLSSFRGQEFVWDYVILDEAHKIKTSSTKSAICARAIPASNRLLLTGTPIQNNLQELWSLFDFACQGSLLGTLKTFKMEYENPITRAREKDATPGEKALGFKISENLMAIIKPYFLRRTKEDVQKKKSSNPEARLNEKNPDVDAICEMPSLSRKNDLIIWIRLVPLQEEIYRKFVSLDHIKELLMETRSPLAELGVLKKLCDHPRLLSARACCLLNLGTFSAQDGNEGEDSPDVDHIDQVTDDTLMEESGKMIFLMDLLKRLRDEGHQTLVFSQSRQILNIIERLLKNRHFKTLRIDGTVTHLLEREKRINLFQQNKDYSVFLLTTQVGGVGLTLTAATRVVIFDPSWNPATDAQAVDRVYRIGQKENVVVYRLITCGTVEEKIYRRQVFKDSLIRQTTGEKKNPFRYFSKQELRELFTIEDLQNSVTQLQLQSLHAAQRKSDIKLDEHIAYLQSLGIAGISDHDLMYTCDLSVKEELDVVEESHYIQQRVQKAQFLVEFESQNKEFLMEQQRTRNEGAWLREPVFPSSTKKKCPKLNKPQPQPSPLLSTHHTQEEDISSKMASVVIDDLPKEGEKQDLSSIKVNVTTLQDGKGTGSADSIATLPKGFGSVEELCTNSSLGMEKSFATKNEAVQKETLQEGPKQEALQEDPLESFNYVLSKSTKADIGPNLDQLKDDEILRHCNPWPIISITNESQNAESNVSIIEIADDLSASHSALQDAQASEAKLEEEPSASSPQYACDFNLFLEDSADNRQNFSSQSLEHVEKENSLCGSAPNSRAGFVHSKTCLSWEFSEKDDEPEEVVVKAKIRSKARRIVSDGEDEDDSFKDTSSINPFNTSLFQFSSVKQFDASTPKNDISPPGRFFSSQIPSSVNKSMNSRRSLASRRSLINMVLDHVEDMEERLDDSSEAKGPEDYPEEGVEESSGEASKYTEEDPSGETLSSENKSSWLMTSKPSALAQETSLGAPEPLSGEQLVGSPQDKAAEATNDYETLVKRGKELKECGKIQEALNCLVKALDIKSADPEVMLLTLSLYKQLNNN
UniProt P54132, sequence (P54132 whole entry, looked up): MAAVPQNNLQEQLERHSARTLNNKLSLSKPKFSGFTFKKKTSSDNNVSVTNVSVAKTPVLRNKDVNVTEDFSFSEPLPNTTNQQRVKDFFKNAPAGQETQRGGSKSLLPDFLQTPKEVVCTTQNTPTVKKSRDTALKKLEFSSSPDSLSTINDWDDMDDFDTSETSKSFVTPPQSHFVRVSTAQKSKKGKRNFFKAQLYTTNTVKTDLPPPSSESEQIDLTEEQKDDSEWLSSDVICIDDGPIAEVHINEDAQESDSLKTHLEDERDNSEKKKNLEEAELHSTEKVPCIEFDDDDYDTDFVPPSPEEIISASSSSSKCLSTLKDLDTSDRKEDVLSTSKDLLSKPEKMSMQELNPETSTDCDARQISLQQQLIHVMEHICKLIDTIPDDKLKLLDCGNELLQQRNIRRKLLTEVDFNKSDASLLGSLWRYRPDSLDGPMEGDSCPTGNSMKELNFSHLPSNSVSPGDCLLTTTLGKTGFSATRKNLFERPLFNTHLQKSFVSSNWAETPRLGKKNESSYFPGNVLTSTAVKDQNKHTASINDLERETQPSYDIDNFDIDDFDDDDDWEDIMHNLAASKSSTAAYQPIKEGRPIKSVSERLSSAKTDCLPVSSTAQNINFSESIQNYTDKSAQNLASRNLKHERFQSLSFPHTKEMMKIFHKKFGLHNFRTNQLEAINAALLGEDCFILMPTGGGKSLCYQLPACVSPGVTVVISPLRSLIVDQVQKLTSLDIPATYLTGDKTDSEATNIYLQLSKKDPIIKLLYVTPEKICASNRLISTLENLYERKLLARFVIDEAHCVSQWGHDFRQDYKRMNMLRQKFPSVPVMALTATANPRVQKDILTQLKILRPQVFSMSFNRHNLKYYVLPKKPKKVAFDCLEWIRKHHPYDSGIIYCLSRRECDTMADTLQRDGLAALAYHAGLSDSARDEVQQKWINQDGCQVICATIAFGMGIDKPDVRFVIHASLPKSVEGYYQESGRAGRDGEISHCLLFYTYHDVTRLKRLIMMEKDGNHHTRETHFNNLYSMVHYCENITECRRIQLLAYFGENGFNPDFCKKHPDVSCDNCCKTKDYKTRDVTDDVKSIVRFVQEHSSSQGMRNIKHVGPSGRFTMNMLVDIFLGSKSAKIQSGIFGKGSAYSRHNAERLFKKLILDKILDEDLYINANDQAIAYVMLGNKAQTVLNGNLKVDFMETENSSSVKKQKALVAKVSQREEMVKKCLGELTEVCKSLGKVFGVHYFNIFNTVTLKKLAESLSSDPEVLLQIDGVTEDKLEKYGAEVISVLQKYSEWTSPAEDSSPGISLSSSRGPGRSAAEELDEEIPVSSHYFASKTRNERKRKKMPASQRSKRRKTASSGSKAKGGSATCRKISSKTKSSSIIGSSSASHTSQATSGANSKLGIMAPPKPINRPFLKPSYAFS
UniProt Q14247, sequence (Q14247 whole entry, looked up): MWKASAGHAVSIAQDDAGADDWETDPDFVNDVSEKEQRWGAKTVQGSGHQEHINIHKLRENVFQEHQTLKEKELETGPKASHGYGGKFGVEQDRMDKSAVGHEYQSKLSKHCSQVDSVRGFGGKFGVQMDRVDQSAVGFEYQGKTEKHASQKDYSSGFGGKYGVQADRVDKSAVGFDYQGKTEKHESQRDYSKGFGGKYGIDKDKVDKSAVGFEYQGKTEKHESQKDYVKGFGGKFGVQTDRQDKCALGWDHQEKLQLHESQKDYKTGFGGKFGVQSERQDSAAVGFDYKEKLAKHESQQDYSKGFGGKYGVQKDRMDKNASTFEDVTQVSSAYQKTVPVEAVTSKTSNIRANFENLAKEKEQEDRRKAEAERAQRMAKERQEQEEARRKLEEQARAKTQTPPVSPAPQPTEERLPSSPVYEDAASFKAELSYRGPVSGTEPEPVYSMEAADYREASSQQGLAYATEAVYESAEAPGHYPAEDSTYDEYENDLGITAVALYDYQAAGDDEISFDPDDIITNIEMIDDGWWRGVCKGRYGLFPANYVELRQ
UniProt Q13404, sequence (Q13404 whole entry): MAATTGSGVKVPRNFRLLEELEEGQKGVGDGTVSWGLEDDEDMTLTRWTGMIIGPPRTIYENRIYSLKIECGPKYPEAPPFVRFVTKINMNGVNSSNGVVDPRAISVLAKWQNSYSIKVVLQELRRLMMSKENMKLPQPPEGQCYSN

Row | Target | log2 ratio of iodoacetamide-alkyne labeling
1 | UniProt Q5H9R7_C467 | 0.103 (inactive)
2 | UniProt Q15042_C873 | 0.165 (inactive)
3 | AKAP12 C1407 (UniProt Q02952) | 1.16 (active)
4 | FOXK1 C254 (UniProt P85037) | 1.18 (active)
5 | PPA1 C274 (UniProt Q15181) | 0.425 (inactive)
6 | UniProt Q02930_C80 | 1.09 (active)
7 | BLM C685 (UniProt P54132) | 0.197 (inactive)
8 | BMS1 C725 (UniProt Q14692) | 1.27 (active)
9 | CDK5 C157 (UniProt Q00535) | 0.141 (inactive)
10 | UniProt Q15365_C158 | 0.366 (inactive)
11 | NUBP1 C25 (UniProt P53384) | 2.24 (active)
12 | DLGAP5 C129 (UniProt Q15398) | 1.38 (active)
13 | CNN3 C173 (UniProt Q15417) | 1.01 (active)
14 | GAPVD1 C568 (UniProt Q14C86) | 0.475 (inactive)
15 | DYNC1H1 C4216 (UniProt Q14204) | 0.162 (inactive)
16 | CHAF1A C190 (UniProt Q13111) | 1.08 (active)
17 | EIF2B5 C335 (UniProt Q13144) | 0.267 (inactive)
18 | ADAR C649 (UniProt P55265) | 0.375 (inactive)

Row | Target | log2 ratio of iodoacetamide-alkyne labeling
19 | HCCS C66 (UniProt P53701) | 0.724 (inactive)
20 | GANAB C423 (UniProt Q14697) | 0.019 (inactive)
21 | DYNC1H1 C3147 (UniProt Q14204) | 0.433 (inactive)
22 | UBE2V1 C144 (UniProt Q13404) | 0.136 (inactive)
23 | TSR1 C329 (UniProt Q2NL82) | 0.425 (inactive)
24 | P86790_C358 (UniProt P86791+P86790) | 0.213 (inactive)
25 | STX5 C68 (UniProt Q13190) | 0.4 (inactive)
26 | UniProt Q05655_C127 | 0.196 (inactive)
27 | NOTCH2 C1357 (UniProt Q04721) | 1.55 (active)
28 | BPTF C1357 (UniProt Q12830) | 0.53 (inactive)
29 | REEP5 C18 (UniProt Q00765) | 0.482 (inactive)
30 | AKAP12 C1139 (UniProt Q02952) | 0.521 (inactive)
31 | UniProt P78527_C1904 | 0.286 (inactive)
32 | YARS C250 (UniProt P54577) | 0.0441 (inactive)
33 | ERCC6L C356 (UniProt Q2NKX8) | 0.193 (inactive)
34 | CTTN C112 (UniProt Q14247) | 0.88 (inactive)
35 | UniProt Q5H9L4_C158 | 1.09 (active)
36 | TBCE C371 (UniProt Q15813) | 0.185 (inactive)
